Experimental data taken from PubChem BioAssay.
Several values for one entry are separate records, joined by “and”; a condition that tells them apart may be missing. Identical values can stand only once. Records with an inconclusive call do not appear. For part of these data: Entries with a potency or affinity are not part of this list. The source holds several records for some structures; these can differ, active in one and inactive in another. Activity calls are given as the source filed them. Unless noted, the rule behind the calls is not given here.

Key:
[1] = polyglutamine-triggered caspase-3 activation inhibitors, cell-based (AID 1583); conditions: polyglutamine-induced caspase-3 activation, cell assay; stronger effect = higher value;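 tested at 10 µM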
[2] = suppressors of polyQ aggregation in yeast, 75Q-TubU reporter (AID 1593); conditions: Yeast 75Q polyglutamine aggregation reporter
[3] = rescue of polyQ-huntingtin neuronal dysfunction in worms, whole organism, C. elegans mechanosensory neurons, N-terminal huntingtin (AID 1599); conditions: touch response, stronger effect = higher value
[4] = inhibitors of mitochondrial cytochrome c release, biochemical, purified mitochondria (AID 1603); conditions: stronger effect = lower value;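 note: mouse liver mitochondria challenged with calcium chloride; signal normalized to the plate average as 100%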
[5] = inhibitors of polyQ protein aggregation (AID 1604); conditions: polyglutamine-induced protein aggregation inhibition assay; stronger effect = higher value; tested at 2.5 µM
[6] = enhancers of glutamate uptake in motor neurons, MN-1 cell line (AID 1612); conditions: MN-1 motor neuron cells, stronger effect = higher value;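 note: tested at 1 µM final; 0% = mean of DMSO vehicle wells on each plate; positive means more glutamate uptake than control and negative means less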
[7] = reducers of polyQ inclusions in PC12 cells, cell-based, NGF-treated PC12, GFPQ80 (AID 1614); conditions: PC12 NGF-treated GFP-polyQ80 inclusion reduction;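 note: lower means fewer inclusions and 0 means no inclusions at all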
[8] = suppressors of polyglutamine aggregation in yeast, 75Q-TubH (AID 1616); conditions: S. cerevisiae 75Q-TubH polyglutamine aggregation suppression; stronger effect = higher value
[9] = liver-stage malaria parasite growth inhibition, primary screen, cell-based, HepG2, luciferase luminescence, HepG2 viability (AID 624349; in the data active = parasite load remaining mostly below about 12%, no sharp cut-off; inactive = mostly above about 10%;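 note: 100% = mean of DMSO negative control wells on the same plate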); conditions: P. berghei liver stage in HepG2, luciferase luminescence, concentration not given here; parasite load remaining: stronger effect = lower value; viability: measured here: HepG2 viability without parasites
[10] = test system: Aerobactin synthetase IucA (Klebsiella pneumoniae hvKP1); assay: Biochemical IucA enzyme inhibition primary screen of the Spectrum library (AID 1346200); conditions: malachite green pyrophosphate, A620, at 8 µM, stronger effect = lower value;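 note: 100% = wells without compound and 0% = wells lacking enzyme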
[11] = target: Mitogen-activated protein kinase 7 (Homo sapiens) (UniProt Q13164); assay: ERK5 transactivation activators in reporter cells, primary screen, cell-based, HTS (AID 1508626;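 active = luciferase signal above three times the same-plate solvent-only control wells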;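 note: luciferase driven by Gal4-ERK5 fusion binding five Gal4 sites before minimal TATA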); conditions: HeLa Gal4-ERK5 transactivation, 18 h, at 5 µM, stronger effect = higher value
Sequence of Mitogen-activated protein kinase 7 (Homo sapiens) (Q13164 whole entry, looked up, the tested form may be a part): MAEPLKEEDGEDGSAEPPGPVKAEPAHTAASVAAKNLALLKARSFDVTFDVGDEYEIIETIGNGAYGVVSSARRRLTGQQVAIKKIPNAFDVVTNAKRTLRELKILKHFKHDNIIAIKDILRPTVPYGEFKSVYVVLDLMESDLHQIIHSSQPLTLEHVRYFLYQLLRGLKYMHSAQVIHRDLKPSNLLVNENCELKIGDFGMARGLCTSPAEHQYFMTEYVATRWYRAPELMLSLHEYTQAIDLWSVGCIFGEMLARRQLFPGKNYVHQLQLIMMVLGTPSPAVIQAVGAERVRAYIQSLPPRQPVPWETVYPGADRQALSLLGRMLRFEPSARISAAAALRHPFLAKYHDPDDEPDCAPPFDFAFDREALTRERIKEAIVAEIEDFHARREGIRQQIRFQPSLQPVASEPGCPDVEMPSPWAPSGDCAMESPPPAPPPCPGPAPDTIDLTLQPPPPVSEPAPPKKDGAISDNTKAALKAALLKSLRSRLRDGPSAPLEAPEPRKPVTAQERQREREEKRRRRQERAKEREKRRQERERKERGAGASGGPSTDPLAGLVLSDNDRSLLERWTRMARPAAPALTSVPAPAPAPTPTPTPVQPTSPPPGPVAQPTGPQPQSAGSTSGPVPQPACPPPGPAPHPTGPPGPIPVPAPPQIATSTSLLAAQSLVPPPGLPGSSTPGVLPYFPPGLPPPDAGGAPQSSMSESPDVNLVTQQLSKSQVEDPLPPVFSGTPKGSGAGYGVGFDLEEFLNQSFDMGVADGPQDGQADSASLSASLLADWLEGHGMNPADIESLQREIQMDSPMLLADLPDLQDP

[12] = test system: Aerobactin synthetase IucA (Klebsiella pneumoniae, hypervirulent); assay: IucA enzyme inhibition, biochemical, LOPAC library, absorbance readout (AID 1346212); conditions: IucA enzyme assay, absorbance (OD) readout; stronger effect = lower value;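 tested at 8 µM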;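 note: 100% = no compound wells and 0% = no enzyme wells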
[13] = sensitizers of A549 cells to miR-34 induction, primary screen, imaging, A549 dox-inducible miR-34, nuclei and caspase counts (AID 1347080;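 active = compounds whose cell count with miR-34 switched on is under 0.7 times the count with it off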); conditions: A549 miR-34 inducible, Hoechst nuclei count, 48 h
[14] = target: ATP-dependent translocase ABCB1 (Homo sapiens) (UniProt P08183); assay: MDR1 (ABCB1) efflux transporter inhibition, cell-based (AID 377; in the data active = fluorescence slope change above about 50%); conditions: MDR1-expressing cells, fluorescent substrate accumulation slope; stronger effect = higher value; concentration not given here
Sequence of ATP-dependent translocase ABCB1 (Homo sapiens) (P08183 whole entry, looked up): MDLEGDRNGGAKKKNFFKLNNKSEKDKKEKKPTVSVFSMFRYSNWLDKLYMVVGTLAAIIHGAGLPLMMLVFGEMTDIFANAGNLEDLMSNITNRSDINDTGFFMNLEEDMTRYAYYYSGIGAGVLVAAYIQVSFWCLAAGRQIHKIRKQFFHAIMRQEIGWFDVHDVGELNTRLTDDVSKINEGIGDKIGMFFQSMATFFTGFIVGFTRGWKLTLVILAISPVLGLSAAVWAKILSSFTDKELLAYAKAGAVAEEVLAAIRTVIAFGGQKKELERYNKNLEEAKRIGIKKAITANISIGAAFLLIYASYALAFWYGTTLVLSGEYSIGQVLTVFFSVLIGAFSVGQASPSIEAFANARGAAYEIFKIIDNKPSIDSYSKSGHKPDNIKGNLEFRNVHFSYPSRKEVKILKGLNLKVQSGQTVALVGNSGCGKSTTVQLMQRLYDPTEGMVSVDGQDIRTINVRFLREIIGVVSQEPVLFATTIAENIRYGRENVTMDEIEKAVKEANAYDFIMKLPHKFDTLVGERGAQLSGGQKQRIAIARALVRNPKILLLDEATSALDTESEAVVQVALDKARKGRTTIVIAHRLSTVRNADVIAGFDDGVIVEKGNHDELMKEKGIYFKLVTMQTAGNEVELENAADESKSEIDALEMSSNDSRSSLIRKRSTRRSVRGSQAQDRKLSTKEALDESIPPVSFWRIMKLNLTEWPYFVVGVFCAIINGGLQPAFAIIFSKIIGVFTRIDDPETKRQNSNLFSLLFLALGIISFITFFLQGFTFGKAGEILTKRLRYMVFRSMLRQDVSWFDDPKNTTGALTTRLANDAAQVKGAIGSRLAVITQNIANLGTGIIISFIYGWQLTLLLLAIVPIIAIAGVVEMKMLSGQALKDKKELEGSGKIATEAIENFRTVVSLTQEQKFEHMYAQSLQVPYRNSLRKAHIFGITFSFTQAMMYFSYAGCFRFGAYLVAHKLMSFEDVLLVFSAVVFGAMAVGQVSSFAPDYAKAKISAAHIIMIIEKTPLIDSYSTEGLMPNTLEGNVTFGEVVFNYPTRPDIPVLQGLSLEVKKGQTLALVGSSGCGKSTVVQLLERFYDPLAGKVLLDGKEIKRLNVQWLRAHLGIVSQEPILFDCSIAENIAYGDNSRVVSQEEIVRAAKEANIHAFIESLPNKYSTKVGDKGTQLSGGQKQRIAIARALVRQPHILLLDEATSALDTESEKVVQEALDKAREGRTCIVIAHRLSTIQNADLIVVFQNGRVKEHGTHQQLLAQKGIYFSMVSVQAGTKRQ

[15] = inhibitors of Cryptococcus chitosan production, flow cytometry, Cibacron Brilliant Red staining (AID 1347148); conditions: Cryptococcus neoformans chitosan, stronger effect = lower value; at 10 µM unless noted;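 note: compound exposure lasted three days at 37 degrees C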
[16] = hESC survival regulators, cell-based (AID 493140); conditions: human embryonic stem cell survival screen; stronger effect = higher value;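 note: cells exposed to compounds for four days before counting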
[17] = measured here: relative caspase fold change +Dox/-Dox
[18] = measured here: total cells with miR-34 induction, stronger effect = lower value
[19] = measured here: total cells without miR-34 induction

COc1ccc2c(c1OC)C(=O)O[C@H]2[C@H]1c2cc3c(cc2CCN1C)OCO3
inhibition [1]: -1.71% | score [2]: 1.46 | rescue above control [3]: -6.7 | cytochrome c release ratio [4]: 1.06 | inhibition of aggregation [5]: 71.9% | glutamate uptake change [6]: 13.5% | inclusion score [7]: 2 | aggregation suppression score [8]: 1.24 | parasite load remaining [9]: 124% (inactive) | viability [9]: 70.9% | activity remaining [10]: 127% (inactive) | luciferase signal [11]: 76 AU (inactive)

COc1ccccc1N1CCN(CCCCN2C(=O)c3ccccc3C2=O)CC1
remaining activity [12]: 113% (inactive)

CCC(C)C(=O)O[C@H]1[C@H](O)C2C(CN3CC(C)CCC3[C@@]2(C)O)C2C[C@]34O[C@]5(O)C(OC(=O)C(C)(O)C(C)O)CC[C@@]3(C)C5C(OC(C)=O)[C@@H](OC(C)=O)C4[C@@]21O (stereo not given in full)
inhibition [1]: 19.1% | score [2]: 1.45 | rescue above control [3]: -3.98 | cytochrome c release ratio [4]: 1 | inhibition of aggregation [5]: 1.96% | glutamate uptake change [6]: 2.79% | inclusion score [7]: 2 | aggregation suppression score [8]: 1.75 | parasite load remaining [9]: 75% (inactive) | viability [9]: 68.5% | activity remaining [10]: 107% (inactive)

O=c1ccc2c(O)c3ccoc3cc2o1
activity remaining [10]: 96.6% (inactive) | luciferase signal [11]: 32 AU (inactive)

CN(C)C/C=C(/c1ccc(Br)cc1)c1cccnc1
remaining activity [12]: 107% (inactive)

CN(C)S(=O)(=O)c1ccc2c(c1)/C(=C/c1cc3c([nH]1)CCCC3)C(=O)N2
remaining activity [12]: 121% (inactive)

O=C1OCCN1/N=C/c1ccc([N+](=O)[O-])o1
parasite load remaining [9]: 1.08% (active) and 4.96% (inactive) | viability [9]: 58.1% and 96.5% | activity remaining [10]: 104% (inactive) | fold change ([13]; stronger effect = lower value, cell number ratio, induced over uninduced): 0.857 (inactive) | fold change [13, 17]: 1.85 | cell count [13, 18]: 9350 | cell count [13, 19]: 10900

C[C@@H]1C(=O)OC2[C@H](O)C34[C@@H]5OC(=O)[C@@]3(O[C@@H]3OC(=O)[C@H](O)[C@@]34[C@H](C(C)(C)C)[C@H]5O)[C@]21O (stereo not given in full)
parasite load remaining [9]: 84.4% (inactive) | viability [9]: 70.9% | activity remaining [10]: 116% (inactive)

C=CCn1c(=O)c2c(nc(-c3ccc(S(=O)(=O)O)cc3)n2C)n(C)c1=O
remaining activity [12]: 128% (inactive)

O=C(O)CP(=O)(O)O
remaining activity [12]: 89.1% (inactive)

C[C@H]1O[C@@H](O[C@H]2[C@@H](O)C[C@H](O[C@H]3[C@@H](O)C[C@H](O[C@H]4CC[C@]5(C)C6CC[C@]7(C)[C@@H](C8=CC(=O)OC8)CC[C@]7(O)C6CC[C@@H]5C4)O[C@@H]3C)O[C@@H]2C)C[C@H](O)[C@@H]1O (stereo not given in full)
score [2]: 1.05 | rescue above control [3]: -1.72 | cytochrome c release ratio [4]: 1.31 | inhibition of aggregation [5]: 76% | glutamate uptake change [6]: 5.63% | inclusion score [7]: 2 | aggregation suppression score [8]: 0.858 | activity remaining [10]: 121% (inactive)

CC1(C)C2C[C@@H](O)[C@]3(C)C(CC[C@@]4(C)[C@H](c5ccoc5)OC(=O)[C@H]5O[C@]543)[C@@]2(C)[C@@H](O)C[C@H]1O (stereo not given in full)
activity remaining [10]: 124% (inactive) | luciferase signal [11]: 32 AU (inactive)

COc1cc2c(cc1C(F)(F)F)N(C(=O)Nc1cc(F)cc(-c3cccnc3)c1)CC2
remaining activity [12]: 120% (inactive)

CN1[C@@H]2CC(OC(=O)[C@H](CO)c3ccccc3)C[C@H]1[C@@H]1O[C@@H]12 (stereo not given in full)
remaining activity [12]: 105% (inactive)

O=C(NC(=O)c1ccccc1Cl)Nc1ccc(OC(F)(F)F)cc1
activity remaining [10]: 118% (inactive) | luciferase signal [11]: 68 AU (inactive)

O=C(O)P(=O)(O)O
fluorescence slope change [14]: 95.2% (active) | activity remaining [10]: 112% (inactive)

C=C[C@@H]1C2=CCOC(=O)C2=CO[C@H]1O[C@@H]1O[C@H](CO)[C@@H](O)[C@H](O)[C@H]1O
activity remaining [10]: 126% (inactive) | luciferase signal [11]: 64 AU (inactive)

COc1ccc2c(c1OC)C(=O)O[C@@H]2[C@@H]1c2cc3c(cc2CCN1C)OCO3
parasite load remaining [9]: 190% (inactive) | viability [9]: 68.5% | activity remaining [10]: 113% (inactive)

CC(=O)C1=C(O)C2C3c4c[nH]c5cccc(c45)CC3C(C)(C)N2C1=O (stereo not given)
inhibition [1]: -21.2% | score [2]: -0.21 | rescue above control [3]: 9.72 | cytochrome c release ratio [4]: 1.1 | inhibition of aggregation [5]: -15.2% | glutamate uptake change [6]: 28.8% | aggregation suppression score [8]: 0.0191 | activity remaining [10]: 102% (inactive) | fold fluorescence [15]: 4.14 [at 148.6 µM] (inactive)

O=C1CC2OCC=C3CN4CC[C@]56c7ccccc7N1C5[C@H]2[C@H]3CC46 (stereo not given in full)
inhibition [1]: -12.5% | score [2]: 1.28 | rescue above control [3]: -0.21 | cytochrome c release ratio [4]: 1 | inhibition of aggregation [5]: 70.4% | glutamate uptake change [6]: -17.6% | inclusion score [7]: 1 | aggregation suppression score [8]: 0.688 | parasite load remaining [9]: 113% (inactive) and 54.7% (inactive) | viability [9]: 71.9% and 95.5% | activity remaining [10]: 121% (inactive) | fold change ([13]; stronger effect = lower value): 0.917 (inactive) | fold change [13, 17]: 1.82 | cell count [13, 18]: 11700 | cell count [13, 19]: 12700

CNC(Cc1c[nH]c2ccccc12)C(=O)O (stereo not given)
parasite load remaining [9]: 105% (inactive) | viability [9]: 73.8% | activity remaining [10]: 108% (inactive) | luciferase signal [11]: 36 AU (inactive)

CC12CCCCC1(Br)[N+](=O)N2[O-] (stereo not given)
activity remaining [10]: 108% (inactive) | luciferase signal [11]: 64 AU (inactive)

C/C=C(\C)C(=O)O[C@H]1C[C@@H](OC(C)=O)[C@@]2(C(=O)OC)CO[C@@H]3C2[C@]12CO[C@](O)(C(=O)OC)[C@H]2[C@](C)(C12O[C@@]1(C)[C@H]1C[C@@H]2OC2OC=C[C@@]21O)[C@@H]3O (stereo not given in full)
inhibition [1]: 0.47% | score [2]: 1.31 | rescue above control [3]: 3.11 | cytochrome c release ratio [4]: 1.46 | inhibition of aggregation [5]: 72.4% | glutamate uptake change [6]: 12.4% | inclusion score [7]: 2 | aggregation suppression score [8]: 1 | parasite load remaining [9]: 62.6% (inactive) | viability [9]: 97.8% | activity remaining [10]: 89% (inactive)

c1cc2c(cc1[C@H]1OC[C@H]3[C@@H]1CO[C@H]3c1ccc3c(c1)OCO3)OCO2
activity remaining [10]: 120% (inactive) | luciferase signal [11]: 52 AU (inactive)

COc1ccc2c(c1)CC[C@@H]1[C@@H]2CC[C@]2(C)[C@@H](NCCCCCCN3C(=O)C=CC3=O)CC[C@@H]12
remaining activity [12]: 111% (inactive)

OC[C@H]1NC[C@H](O)[C@@H](O)[C@@H]1O
remaining activity [12]: 100% (inactive)

Cc1cccc(C2CN(C)CCc3c2cc(O)c(O)c3Cl)c1 (stereo not given)
remaining activity [12]: 105% (inactive)

CCCCN1CCC(COC(=O)c2cc(Cl)c(N)c3c2OCCO3)CC1
remaining activity [12]: 109% (inactive)

C=C1C2CC[C@H]3[C@]4(C)C[C@H](OC5OC(CO)C(OS(=O)(=O)O)C(OS(=O)(=O)O)C5OC(=O)CC(C)C)C[C@@H](C(=O)O)[C@H]4CC[C@]3(C2)[C@H]1O (stereo not given in full)
fluorescence slope change [14]: 23.6% (inactive) | inhibition [1]: 13.1% | score [2]: 1.67 | rescue above control [3]: -8.48 | cytochrome c release ratio [4]: 1.3 | inhibition of aggregation [5]: 74.7% | glutamate uptake change [6]: 4.94% | inclusion score [7]: 2 | aggregation suppression score [8]: 1.68 | survival [16]: 8.25 (inactive) | activity remaining [10]: 102% (inactive) | luciferase signal [11]: 160 AU (inactive)
